In the library only some 3% were active in any assay of this set; here they are far more common.
MITF TRPM1 inh: inhibitors of MITF-dependent TRPM1 promoter reporter, primary screen, cell-based, SK-MEL-5, single point, luciferase. inhibition, % at 12.5 µM. 330,000 tested, 0.83% active. SK-MEL-5 TRPM1 promoter luciferase, 24 h;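 active = mean inhibition across replicates of 60% or more, whatever share of single replicates reaches that level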
PAX8 inh HTS: inhibitors of PAX8-driven TPO luciferase reporter, primary screen, RMG-I cells, single concentration; SteadyGlo, 24 h; inhibition, % at 12.6 µM; 360,000 tested, 1.2% active; AID 652154, 2013;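 active = mean replicate inhibition at least 60% with every replicate also reaching 60%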;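 also: luciferase light reporting Pax8 driven TPO promoter activity; plate controls were median of neutral control wells for no effect and mitoxantrone controls for full effect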
Shn3 inh set2: reduction of Shn3 3'UTR firefly luciferase signal, primary screen, Schnurri-3 inhibitor project, cell-based, Clone20 osteoblasts, set 2; Clone20 osteoblast Shn3 3'UTR firefly luciferase, 24 h; inhibition, % at 12.5 µM; 360,000 tested, 0.52% active; AID 588674, 2011;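 active = mean inhibition of at least 75% with every replicate also reaching 75%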;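 also: 0% = median of neutral control wells and 100% = pilot-screen positive control compound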
EWS-Fli block: EWS/Fli-driven NR0B1 reporter inhibitors, primary screen, A673 cells, NR0B1 luciferase, luminescence, MLPCN library; viability-normalised; inhibition, % at 12.6 µM; AID 651661, 2012; 350,000 tested, 0.67% active;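 active = mean inhibition of at least 50% after viability correction, with every replicate also passing that limit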;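 also: firefly luciferase signal divided by Alamar Blue viability fluorescence both relative to DMSO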
Peg3 promoter: Peg3 promoter-driven luciferase inhibitors, primary screen, cell-based, HeLa, luciferase luminescence; HeLa PEG-Prom luciferase reporter, overnight; inhibition, % at 20 µM; 360,000 tested, 1.7% active;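 active = inhibition of at least 50% at 20 µM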
ABHD5 PLIN5 PPI: ABHD5-PLIN5 interaction inhibitors, primary screen, cell lysate, split luciferase complementation, luminescence | inhibition, % at 4 µM | 360,000 tested, 0.78% active | Split G. princeps luciferase complementation, 4 h;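 active = inhibition above the mean inhibition across every tested compound plus 3 SD, cut at about 22% in these data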;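 also: 0% = DMSO only wells and the 100% control is not disclosed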
Target sequence (Q00G26 whole entry, looked up): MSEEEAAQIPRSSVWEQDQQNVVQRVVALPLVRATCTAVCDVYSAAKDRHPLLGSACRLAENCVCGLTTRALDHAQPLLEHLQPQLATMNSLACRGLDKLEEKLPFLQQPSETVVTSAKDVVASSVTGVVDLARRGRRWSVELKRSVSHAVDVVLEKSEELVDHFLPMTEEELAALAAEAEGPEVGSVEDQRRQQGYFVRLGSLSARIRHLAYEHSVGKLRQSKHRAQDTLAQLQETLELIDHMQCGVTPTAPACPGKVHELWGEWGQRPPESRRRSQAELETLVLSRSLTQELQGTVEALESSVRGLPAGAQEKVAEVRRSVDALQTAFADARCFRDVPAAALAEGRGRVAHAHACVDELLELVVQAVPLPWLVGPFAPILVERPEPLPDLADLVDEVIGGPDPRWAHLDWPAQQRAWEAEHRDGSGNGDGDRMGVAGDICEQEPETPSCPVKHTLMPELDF
Target sequence (Q8WTS1 whole entry, looked up): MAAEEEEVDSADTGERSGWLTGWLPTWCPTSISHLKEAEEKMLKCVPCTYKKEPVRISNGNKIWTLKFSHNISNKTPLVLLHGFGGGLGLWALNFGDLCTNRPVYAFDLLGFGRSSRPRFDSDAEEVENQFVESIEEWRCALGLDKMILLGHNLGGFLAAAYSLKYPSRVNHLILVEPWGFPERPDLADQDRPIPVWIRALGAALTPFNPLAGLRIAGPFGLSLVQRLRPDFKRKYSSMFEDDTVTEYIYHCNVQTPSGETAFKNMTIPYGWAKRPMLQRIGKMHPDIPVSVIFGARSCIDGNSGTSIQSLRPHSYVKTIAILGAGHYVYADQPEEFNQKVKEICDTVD
* hit, by the source's call; ! = a repeat was not active.

O=C(Nc1ccc(N2CCOCC2)cc1)c1cnccn1 was read as MITF TRPM1 inh 25, PAX8 inh HTS 58, Shn3 inh set2 30, EWS-Fli block 57*, Peg3 promoter 59* and ABHD5 PLIN5 PPI 4.
Cc1nc(N2CCOCC2)c2cc(-c3ccccc3)sc2n1 was read as MITF TRPM1 inh -44, Shn3 inh set2 26, Peg3 promoter -21 and ABHD5 PLIN5 PPI 0.
For CNC[C@@H]1Oc2cc(C#CCOC)ccc2S(=O)(=O)N([C@@H](C)CO)C[C@@H]1C the results were PAX8 inh HTS 6 and EWS-Fli block -1.
`CCSC1(SCC)N=C(N)C2(C#N)C(c3ccc(F)cc3)C12C#N` (stereo not drawn) gave MITF TRPM1 inh 82*, Shn3 inh set2 31, Peg3 promoter 107* and ABHD5 PLIN5 PPI 14.
For O=C(/C=C/c1ccco1)NC(=S)Nc1cccc([N+](=O)[O-])c1 the results were MITF TRPM1 inh -7, PAX8 inh HTS -20, Shn3 inh set2 -9, EWS-Fli block 10, Peg3 promoter -7 and ABHD5 PLIN5 PPI 23*.
Screening Cc1ccc2[nH]c(C)c(/C=C/c3cc[n+](C)cc3)c2c1 returned MITF TRPM1 inh 55, PAX8 inh HTS 78*, Shn3 inh set2 25, EWS-Fli block 50, Peg3 promoter 18 and ABHD5 PLIN5 PPI 9.
`C[C@H](CO)N1C[C@H](C)[C@@H](CN(C)C(=O)C2CCC2)Oc2ncc(-c3ccncc3)cc2C1=O` gave EWS-Fli block -4.
Screening C[C@@H]1CCCCO[C@H](CN(C)CC2CCCCC2)[C@H](C)CN([C@@H](C)CO)C(=O)c2cc(NS(=O)(=O)c3ccc(F)cc3)ccc2O1 returned PAX8 inh HTS 38 and EWS-Fli block 67*.
Screening CC1CCN(CCCNC(=O)c2cc3c(Cl)nc4ccccc4c3s2)CC1 returned MITF TRPM1 inh 37, PAX8 inh HTS -3, Shn3 inh set2 -1, EWS-Fli block 9, Peg3 promoter 53* and ABHD5 PLIN5 PPI 9.
O=C(C[C@@H]1CC[C@H]2[C@@H](COC[C@H](O)CN2C(=O)Nc2ccc(Cl)c(Cl)c2)O1)NCc1ccc(Cl)cc1 was read as PAX8 inh HTS 95* and EWS-Fli block -2.
CCCCCCN(C(=O)CCCCCN1C(=O)NC(c2ccc(-c3ccccc3)cc2)C(C(=O)OCc2ccccc2)=C1C)C(C(=O)NCCCC)c1ccc(-c2ccccc2)cc1 (stereo not drawn) was read as PAX8 inh HTS -5 and EWS-Fli block -13.
`CCC(C)Sc1ccc(-c2nc3ccc(C)cn3c2NCc2ccccc2)cc1OC` (stereo not drawn) gave MITF TRPM1 inh -11, Shn3 inh set2 45, Peg3 promoter 88* and ABHD5 PLIN5 PPI 4.
Screening CCN1CCN(c2ccc(S(=O)(=O)N3CCCCC3)cc2NC(=O)/C=C/c2ccc(F)cc2)CC1 returned MITF TRPM1 inh -4, PAX8 inh HTS 1, Shn3 inh set2 18, EWS-Fli block 6, Peg3 promoter 18 and ABHD5 PLIN5 PPI 4.
`Cc1nc(C(=O)Nc2ccccc2Cl)cc2c1[nH]c1ccccc12` gave MITF TRPM1 inh 22, PAX8 inh HTS -39, Shn3 inh set2 -18, Peg3 promoter 85* and ABHD5 PLIN5 PPI -5.
Screening O=c1c2cc(NC(=S)NCCCN3CCC(Cc4ccccc4)CC3)ccc2nc2n1CCCCC2 returned MITF TRPM1 inh 23, PAX8 inh HTS -4, Shn3 inh set2 47, EWS-Fli block 24, Peg3 promoter 94* and ABHD5 PLIN5 PPI 14.
`CCOC(=O)c1ccc(NC(=O)c2nc(SC)ncc2Cl)cc1` gave MITF TRPM1 inh -6, PAX8 inh HTS -2, Shn3 inh set2 10, EWS-Fli block -6, Peg3 promoter -8 and ABHD5 PLIN5 PPI -2.
For C[C@@H]1CN([C@H](C)CO)C(=O)Cc2cc(N(C)C)ccc2O[C@@H]1CN(C)S(=O)(=O)c1cn(C)cn1 the results were PAX8 inh HTS 1 and EWS-Fli block -16.
O=c1c2sccc2nc(SCc2ccc([N+](=O)[O-])cc2)n1Cc1ccccn1 was read as MITF TRPM1 inh -22, PAX8 inh HTS 69*, Shn3 inh set2 34, EWS-Fli block -4, Peg3 promoter -35 and ABHD5 PLIN5 PPI -9.
Screening CC1C=NC(S(=O)(=O)N2CC[C@@H]3[C@H](CO)N(C)c4ccc(C#Cc5cccnc5)cc4[C@@H]32)=N1 (stereo partly drawn) returned PAX8 inh HTS -22 and EWS-Fli block -7.
`CCCNC(=O)N[C@H]1C=C[C@H](CC(=O)NC2CCCCC2)O[C@H]1CO` gave PAX8 inh HTS -8 and EWS-Fli block 0.
C[C@@H]1CN([C@H](C)CO)C(=O)c2cccc(NS(=O)(=O)c3ccccc3)c2O[C@@H]1CN(C)CC1CC1 was read as PAX8 inh HTS 0 and EWS-Fli block 3.
For C=CCNc1nc(NCc2ccc(N(C)C)cc2)c2sc(-c3ccccc3)cc2n1 the results were PAX8 inh HTS -174, Shn3 inh set2 -64, EWS-Fli block -81, Peg3 promoter 70* and ABHD5 PLIN5 PPI 5.
`Cc1noc(C)c1NC(=O)Nc1ccc2c(c1)C(=O)N([C@H](C)CO)C[C@H](C)[C@@H](CN(C)C(=O)NC(C)C)OCCCC[C@H](C)O2` gave PAX8 inh HTS -9 and EWS-Fli block -13.
For CC(C)(C)OC(=O)NCCCC[C@H](NC(=O)c1[nH]cnc1C(=O)N[C@@H](Cc1ccccc1)C(=O)OC(C)(C)C)C(=O)OC(C)(C)C the results were MITF TRPM1 inh 42, PAX8 inh HTS 104*, Shn3 inh set2 2, EWS-Fli block 35, Peg3 promoter 9 and ABHD5 PLIN5 PPI 6.
Screening CN(C)CC(=O)Nc1ccc2c(c1)[C@@H]1C[C@@H](CC(=O)NCc3ccccc3)O[C@@H](CO)[C@@H]1O2 returned PAX8 inh HTS 1 and EWS-Fli block 2.
For C[C@H]1CN([C@@H](C)CO)C(=O)c2cccc(NC(=O)Nc3ccccc3)c2O[C@@H]1CN(C)Cc1ccc(-c2ccccc2)cc1 the results were PAX8 inh HTS -29 and EWS-Fli block -10.
For COc1ccc(CN(C)C[C@H]2OCCCC[C@@H](C)Oc3ccc(NS(=O)(=O)c4ccc(C)cc4)cc3C(=O)N([C@H](C)CO)C[C@H]2C)cc1 the results were PAX8 inh HTS -4 and EWS-Fli block 59*.
`COc1ccc(-c2cnc3c(c2)C(=O)N([C@@H](C)CO)C[C@@H](C)[C@@H](CN(C)S(=O)(=O)c2ccc(OC)cc2)O3)cc1` gave EWS-Fli block -2.

Screening data (PubChem)
